Results published in PubChem BioAssay (Tox21).
Inconclusive results are not listed. Calls of active or inactive are those of the source. Unless noted, calls follow the shape of the dose curve; as a rule, active = well fitted curve in the direction sought with a large enough effect in the repeat runs; inconclusive = weak or mixed curves; inactive = no such curve, though single readings can be large; an effect the other way counts as inactive or inconclusive.

What was measured:
[1] = qHTS assay to identify small molecule agonists of the vitamin D receptor (VDR) signaling pathway - cell viability counter screen (AID 743224); also: series mostly up to about 63 µM; nearly all actives have a fitted effect of over 50% in size
In short: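 Luminescence from CellTiter-Glo, read after 30 min at room temperature, reports viability of VDR-bla cells treated with compounds for 16 h at 37C in the wells used for the beta-lactamase FRET read.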

[2] = qHTS assay to identify small molecule antagonists of the vitamin D receptor (VDR) signaling pathway - cell viability counter screen (AID 743225); also: nearly all actives have a fitted effect of over 50% in size
In short: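 Compounds were pinned onto VDR-bla HEK 293T cells together with 1-alpha,25-dihydroxyvitamin D3 at 3 nM final. After 16 h at 37C and 5% CO2 plus the reporter readout, cell viability was measured by CellTiter-Glo luminescence (30 min, room temperature).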

[3] = qHTS assay to identify small molecule agonists of the NFkB signaling pathway (AID 1159509; active = well fitted curve in the direction sought with a large enough effect in the signal ratio in the repeat runs, not every such curve was filed as active; the % refers to the signal ratio; also: series mostly up to about 61 µM)
In short: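 NFkB-bla ME-180 cells carry a beta-lactamase reporter under an NF-kB response element. They were plated overnight, then exposed to compounds for 5 h at 37 C. Read-out is LiveBLAzer FRET after 1.5 hr at room temperature (405 nm excitation; 460/530 nm emission).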

[4] = qHTS assay to identify small molecule agonists of the NFkB signaling pathway - cell viability counter screen (AID 1159515; calls by dose curve; also: series mostly up to about 61 µM; nearly all actives have a fitted effect of over 55% in size)
In short: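 Luminescence from CellTiter-Glo (30 min, room temperature) gives viability, measured in the same wells as the beta-lactamase reporter read. Cells were NFkB-bla ME-180, 2,000 per well, treated 5 hr with compounds.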

[5] = qHTS assay to identify small molecule agonists of the endoplasmic reticulum stress response signaling pathway (AID 1159516; active = well fitted activation curve with a large enough effect in the signal ratio in the repeat runs, not every such curve was filed as active; the % refers to the signal ratio)
In short: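 Read-out is beta-lactamase cleavage of a FRET substrate (405 nm excitation; 460 and 530 nm emissions) in ESRE-bla HeLa cells after a 5 hr compound exposure at 37 C. Substrate incubation ran 2 hr at room temperature.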

[6] = qHTS assay to identify small molecule agonists of the endoplasmic reticulum stress response signaling pathway - cell viability counter screen (AID 1159517; calls by dose curve;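 also: HeLa cells carrying an ER stress response element beta-lactamase reporter; series mostly up to about 61 µM; nearly all actives have a fitted effect of over 50% in size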)
In short: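 CellTiter-Glo was added to wells already read for beta-lactamase FRET, and luminescence was recorded 30 min later. Cells: ESRE-bla HeLa, 1,500 per well, compound exposure 5 hr at 37 C.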

[7] = qHTS assay to identify small molecule antagonists of the retinoid-related orphan receptor gamma (ROR-gamma) signaling pathway - cell viability counter screen (AID 1159520); also: nearly all actives have a fitted effect of over 50% in size
In short: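 Tet-on ROR gamma CHO cells (1,000/well) were plated 4 hr, given compounds in DMSO for 2 hr at 37 C, then induced with 1 uM final doxycycline for 16 hr. Viability was read as ATP by CellTiter-Glo luminescence after 30 min.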

[8] = target: Nuclear receptor ROR-gamma (Homo sapiens) (UniProt P51449); test: qHTS assay to identify small molecule antagonists of the retinoid-related orphan receptor gamma (ROR-gamma) signaling pathway (AID 1159521)
In short: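 Test compounds were applied to Tet-on RORγ CHO cells 2 h ahead of doxycycline hyclate (1 uM final). Luciferase reporter activity was quantified by luminescence after 16 h at 37 C and 5% CO2.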

[9] = qHTS assay to identify small molecule agonists of the AP-1 signaling pathway - cell viability counter screen (AID 1159525; calls by dose curve; also: nearly all actives have a fitted effect of over 55% in size)
In short: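 ME-180 AP-1-bla, 2500 cells/well, Opti-MEM + 0.5% dialyzed FBS; overnight 37 °C; cpd 15-pt titration, 5 h 37 °C; CellTiter-Glo 30 min RT; luminescence read; normalised to TOAB and DMSO controls.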

[10] = qHTS assay to identify small molecule agonists of the AP-1 signaling pathway (AID 1159526; calls by dose curve)
[11] = qHTS assay to identify small molecule agonists of the RXR signaling pathway - cell viability counter screen (AID 1159529)
In short: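 Compounds dissolved in DMSO were pinned onto HEK 293T cells carrying a beta-lactamase reporter under RXR-alpha control and incubated 16 hr. Cytotoxicity was then quantified by CellTiter-Glo luminescence.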

[12] = qHTS assay to identify small molecule antagonists of the retinoid acid receptor (RAR) signaling pathway - cell viability counter screen (AID 1159551); also: nearly all actives have a fitted effect of over 35% in size
In short: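 Luminescent ATP quantitation (CellTiter-Glo) gave cell viability in C3RL4 cells exposed to test chemicals for 6 h at 37 C alongside 1 uM final retinol.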

[13] = qHTS assay to identify small molecule antagonists of the retinoic acid receptor (RAR) signaling pathway (AID 1159552; also: nearly all actives have a fitted effect of over 50% in size)
In short: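 Test chemicals and DMSO controls were pin-transferred onto C3RL4 cells a day after seeding; retinol (1 uM final) followed at once. Luminescent reporter output was quantified after 6 hr of co-incubation and 30 min with detection reagent.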

[14] = qHTS assay to identify small molecule agonists of the retinoic acid receptor (RAR) signaling pathway (AID 1159553)
In short: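 Luminescence from a RARE-driven luciferase reporter in C3RL4 cells served as the read-out, measured after 30 min with detection reagent at room temperature. Compounds in DMSO were applied for 6 hr at 37 C following overnight seeding.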

[15] = qHTS assay to identify small molecule antagonists of the estrogen related receptor (ERR) signaling pathway - cell viability counter screen (AID 1224818);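 also: series mostly up to about 46 µM; viability measured after 17.5 h of compound exposure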
In short: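 Multiplexed counter screen to separate cytotoxic compounds from true ERR modulators. ERR cells received DMSO-dissolved compounds after a 6 h pre-incubation, were exposed 17.5 h at 37 C, then assayed with CellTiter-Fluor fluorescence.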

[16] = qHTS assay to identify small molecule antagonists of the estrogen related receptor (ERR) signaling pathway (AID 1224819)
In short: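 Seed ERR cells 2,000/well; rest 6 h at 37 C/5% CO2; pin compounds in DMSO; incubate 18 h at 37 C; add One-Glo; wait 30 min at room temperature; measure luminescence.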

[17] = qHTS assay to identify small molecule agonists of the estrogen related receptor (ERR) signaling pathway (AID 1224820)
In short: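 ERR reporter cell line (from NTP), 2,000 cells/well, incubated 6 h before compound addition, then 18 h at 37 C. Luminescence measured 30 min after One-Glo reagent at room temperature.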

[18] = test system: estrogen-related receptor alpha (ERRalpha) with PGC-1alpha coactivator, human; test: qHTS assay to identify small molecule antagonists of the estrogen related receptor signaling pathway with the pleiotropic PPARgamma coactivator (PGC) (AID 1224821; calls by dose curve)
In short: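 PGC/ERR reporter cell line, plated 6 h before compound addition, then exposed 18 h at 37 °C. Luciferase activity read by luminescence 30 min after One-Glo addition; decrease indicates antagonism.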

[19] = qHTS assay to identify small molecule antagonists of the estrogen related receptor signaling pathway with the pleiotropic PPARgamma coactivator (PGC) cell viability counter screen (AID 1224822;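 also: series mostly up to about 46 µM; viability read after 17.5 h compound exposure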)
In short: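 Cells: PGC/ERR, 2,000/well, 1536-well format. Pre-incubation 6 h, 37 C/5% CO2. Compound exposure 17.5 h, 37 C. Detection: CellTiter-Fluor, 30 min, fluorescence.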

Measured: Potency

O=C(O)CNc1ccccc1
inactive: [1] | [2] | [3] | [4] | [5] | [6] | [7] | [8] | [9] | [10] | [11] | [12] | [13]

CCN(CC)CC(=O)OCC(=O)[C@@]1(O)CC[C@H]2[C@@H]3CCC4=CC(=O)CC[C@]4(C)[C@H]3[C@@H](O)C[C@@]21C
inactive: [1] | [2] | [3] | [4] | [5] | [6] | [7] | [8] | [9] | [10] | [11] | [12] | [13] | [14]

CC(=O)Nc1cccc(N)c1
inactive: [1] | [3] | [4] | [5] | [6] | [7] | [8] | [9] | [10] | [11] | [12] | [13] | [14]

CC1=C(C)C(=O)C(C(CCCCCC(=O)O)c2ccccc2)=C(C)C1=O (configuration not stated)
inactive: [1] | [2] | [3] | [4] | [5] | [6] | [7] | [8] | [9] | [10] | [11] | [12] | [13]

CC(C(=O)O)c1ccc2c(c1)Cc1cccnc1O2 (configuration not stated)
inactive: [1] | [2] | [3] | [4] | [5] | [6] | [7] | [8] | [9] | [10] | [11] | [12] | [13] | [14]

O=C(O)c1cccnc1Nc1cccc(C(F)(F)F)c1
inactive: [1] | [2] | [3] | [4] | [5] | [6] | [7] | [8] | [9] | [10] | [11] | [12] | [13] | [15] | [16] | [17] | [18] | [19]

Nc1ncnc2c1ncn2[C@@H]1O[C@H](CO)[C@@H](O)[C@H]1O
inactive: [1] | [2] | [3] | [4] | [5] | [6] | [7] | [8] | [9] | [10] | [11] | [12] | [13]

OCCOc1cccc(OCCO)c1
inactive: [1] | [2] | [3] | [4] | [5] | [6] | [7] | [8] | [9] | [10] | [11] | [12] | [13]

Cc1ccccc1CCO
inactive: [1] | [2] | [3] | [4] | [5] | [6] | [7] | [8] | [9] | [10] | [11] | [12] | [13]

O=c1[nH]nc(-c2ccc([N+](=O)[O-])o2)o1
inactive: [1] | [2] | [3] | [4] | [5] | [6] | [7] | [8] | [9] | [10] | [11] | [12] | [13]

CCC(CC)C(=O)O
inactive: [1] | [2] | [3] | [4] | [5] | [6] | [7] | [8] | [9] | [10] | [11] | [12] | [13]

O=C(O)c1ccc2cc(O)ccc2c1
inactive: [1] | [2] | [3] | [4] | [5] | [6] | [7] | [8] | [9] | [10] | [11] | [12] | [13]

CC(C)=CCC/C(C)=C/C=N/O
inactive: [1] | [3] | [4] | [5] | [6] | [7] | [8] | [9] | [10] | [11] | [12] | [13] | [14]

CCOCCn1c(N2CCCN(C)CC2)nc2ccccc21
inactive: [1] | [2] | [3] | [4] | [5] | [6] | [7] | [8] | [9] | [10] | [11] | [12] | [13] | [14]

O=C1C=CCCC1
inactive: [1] | [2] | [3] | [4] | [5] | [6] | [7] | [8] | [9] | [10] | [11] | [12] | [13]

CS(C)=O
inactive: [2] | [3] | [4] | [5] | [6] | [7] | [8] | [9] | [10] | [11] | [12] | [13] | [14]

CCCN(C1CCN(C(=O)C2CCNCC2)CC1)[C@@H]1CCc2ccc(OC)cc2C1
inactive: [1] | [3] | [4] | [5] | [6] | [7] | [8] | [9] | [10] | [11] | [12] | [13] | [14]

COc1cc(C)c(Cc2cnc(N)nc2N)cc1OC
inactive: [1] | [2] | [3] | [4] | [5] | [6] | [7] | [8] | [9] | [10] | [11] | [12] | [13]
